Bioassay records as filed in PubChem.
A selection: hits, their analogues and other compounds. The true share with any hit is near 2.3%.
MEKK2mut PB1 HTS: signal of MEK5 binding to mutant human MEKK2 PB1 domain. bead flow cytometry, Alexa488-MEK5 binding to MEKK2 mutant. percent response, % at 10 µM. 290,000 compounds, 0.35% hits; in the data active = percent response above about 24%, passing the limit was not always enough
UBC13 polyUb: human UBC13 polyubiquitination inhibition | UBC13 polyubiquitin chain formation, TR-FRET | inhibition, % at 20 µM | 330,000 compounds, 0.47% hits | AID 485273; in the data active = inhibition above about 45%, passing the limit was not always enough
Target sequence (P61088 whole entry, looked up): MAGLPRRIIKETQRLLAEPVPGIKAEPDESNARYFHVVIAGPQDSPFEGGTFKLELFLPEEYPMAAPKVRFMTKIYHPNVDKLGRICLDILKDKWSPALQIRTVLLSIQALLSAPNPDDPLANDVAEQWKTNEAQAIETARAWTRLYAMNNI
MEKK3 PB1 HTS: MEKK3-MEK5 PB1 interaction, increase or decrease; Q99759; bead-based flow cytometry, Alexa488-MEK5 binding to MEKK3; actives lie on both sides; 0 = blocked by unlabeled MEK5, 100 = vehicle; binding response (% of control), % at 10 µM; 290,000 compounds, 1.4% hits;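 active = binding response more than 3 SD above or below the average of its plate-row segment, actives on both sides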;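 also: Alexa488 bead fluorescence after subtracting the streptavidin-only scavenger bead signal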
MEKK2wt PB1 HTS: raises or lowers MEK5 binding to wildtype human MEKK2 PB1 domain; bead flow cytometry, Alexa488-MEK5 binding to MEKK2 WT; actives lie on both sides; binding response (% of control), % at 10 µM; 290,000 compounds, 1.1% hits; AID 1531; in the data active = binding response below about 67% or above about 130%
MEKK2wt confirm: raises or lowers MEK5 binding to wildtype human MEKK2, retest. bead flow cytometry, Alexa488-MEK5 binding to MEKK2 WT; actives lie on both sides. 5,900 compounds, 2.4% hits. shares compounds with MEKK3 PB1 HTS. binding response (% of control), % at 10 µM; in the data active = binding response below about 16% or above about 210%; inactive = in between
MEKK2mut-MEK5: signal of MEK5 binding to mutant human MEKK2, retest. bead flow cytometry, Alexa488-MEK5 binding to MEKK2 mutant. AID 1893. 5,900 compounds, 2% hits. percent response, % at 10 µM. shares compounds with MEKK3 PB1 HTS; in the data active = percent response mostly above about 71%, no sharp cut-off; inactive = mostly below about 38%;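 also: higher means compound restores mutant binding toward wildtype level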
MEKK3 confirm: confirmation of inhibitors of MEK5 binding to human MEKK3; binding response (% of control), % at 10 µM; 5,900 compounds, 1.8% hits; AID 1894; bead flow cytometry, Alexa488-MEK5 binding to MEKK3; hits give low values; shares compounds with MEKK3 PB1 HTS;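 active = binding response below 72% of control, or above a set upper limit, though filed actives all read lower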;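 also: 100% = DMSO only wells and 0% = binding blocked by excess unlabeled MEK5; lower values mean stronger disruption of MEK5 binding to MEKK3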
* marks the source's active call; other numbers are inactive results; x = no result shown; [ ] = dose if it differs, or a comment.

SMILES	MEKK2mut PB1 HTS	UBC13 polyUb	MEKK3 PB1 HTS	MEKK2wt PB1 HTS	MEKK2wt confirm	MEKK2mut-MEK5	MEKK3 confirm
Cc1ccc(CSCCC(=O)NCCC2=CCCCC2)cc1	1	6	130*	114	106	2	101
O=C(Nc1ccc(NC(=O)c2ccc(Cl)cc2Cl)cc1)c1ccc2c(c1)OCO2	-5	0	99	99	x	x	x
Oc1c(Cl)cc(Cl)cc1/C=N/Nc1ncc(Br)cn1	1	-11	138*	126	102	-3	100
COc1cccc2cc(C(=O)N(Cc3ccccc3)CC3CCCO3)c(=O)oc12 (configuration not stated)	5	4	124*	88	100	7	100
COc1ccc(C)cc1-n1nnnc1SCC1CCCO1 (configuration not stated)	24*	7	103	103	114	17	106
CC(C)C(NC(=O)CCNC(=O)c1ccc([N+](=O)[O-])cc1)c1nc2ccccc2[nH]1 (configuration not stated)	x	-10	x	x	x	x	x
Cc1cc(C)c(OCCCCCNCCO)c(C)c1	-17	-2	12*[inhibitor]	22*[inhibitor]	107	2	103
C1=C(CCNc2ncnc3c2[nH]c2ccccc23)CCCC1	26	x	95	143*	140	20	107
CC1CC(C)CN(C(=O)COC(=O)c2cccc([N+](=O)[O-])c2)C1 (configuration not stated)	-16	-15	48*[inhibitor]	50	100	-4	106
Cc1nnc(SCC(=O)N(C(C)C)C(C)C)[nH]c1=O	2	-1	98	88	x	x	x
COc1ccc(/C=C/C(=O)NNC(=O)C(C)Oc2ccccc2F)cc1OC (configuration not stated)	x	-15	x	x	x	x	x
COC(=O)[C@]1(C)N[C@H](CN(C)C(=O)NC(C)C)[C@@H]2C(=O)N(C)C(=O)[C@@H]21	x	4	x	x	x	x	x
Cc1cc2nn(-c3ccc(Cl)cc3)nc2cc1N	-1	-11	104	101	x	x	x
COc1cc(CNCCN2CCOCC2)ccc1OCc1ccc(Cl)cc1	4	10	103	110	x	x	x
CCCCOc1ccc(Br)cc1/C(C)=N/NC1=NCCN1	35*	38	113	162*	144	31	105
CC(C)C(CCNC1CCN(C)CC1)c1ccc(Cl)cc1 (configuration not stated)	5	12	93	108	x	x	x
O=C1/C(=C/c2ccco2)SC(=S)N1CC1CCCO1 (configuration not stated)	3	-3	106	104	x	x	x
Cc1ccc2cc(C#N)c(SCC(=O)NCc3ccco3)nc2c1	-17	-8	2.0*[inhibitor]	2.0*[inhibitor]	98	-6	100
COc1cccc(CC(=O)Nc2ccc(S(=O)(=O)N3CCCCC3)cc2)c1	x	10	x	x	x	x	x
Cc1ccccc1OCC(=O)OC(C)CN1CCN(C)CC1 (configuration not stated)	-37	1	69*[inhibitor]	73	111	10	107
C=CCc1ccc(OCCCOc2ccc(C)c(C)c2)c(OC)c1	-10	-17	80*[inhibitor]	91	99	-6	99
CCOC(=O)Cc1csc(NC(=O)Cc2ccc([N+](=O)[O-])cc2)n1	1	1	132*	102	125	10	111
O=C(CSCc1ccc(Cl)c(Cl)c1)Nc1c[nH]c(=O)[nH]c1=O	0	2	71*[inhibitor]	104	105	-2	103
O=C(OCc1nc2ccccc2s1)c1ccc(Br)o1	6	0	144*	134	104	-1	101
COc1ccccc1NC(=O)c1cc2c(=O)n(C)c3ccccc3c2n1C	-3	8	105	98	x	x	x
SMILES	MEKK2mut PB1 HTS	UBC13 polyUb	MEKK3 PB1 HTS	MEKK2wt PB1 HTS	MEKK2wt confirm	MEKK2mut-MEK5	MEKK3 confirm
COc1cc(CN2CCCCC2C(=O)Nc2ccc(Oc3ccccc3)nc2)ccc1O (configuration not stated)	5	3	97	103	x	x	x
CC(NS(=O)(=O)c1ccc2c(c1)C(C)(C)C(=O)N2C)c1ccccc1 (configuration not stated)	-2	5	96	96	x	x	x
O=C(CN1C(=O)C2CC=CCC2C1=O)Nc1nc2ccccc2s1 (configuration not stated)	-8	1	95	89	x	x	x
Cc1ccc(NC(=O)c2ccc(NS(=O)(=O)c3c(C)noc3C)cc2)cc1C	5	8	103	108	x	x	x
CC1(CCc2ccccc2)NC(=O)N(CC(=O)N2CCCCCC2)C1=O (configuration not stated)	x	-1	x	x	x	x	x
Cc1nn(C)cc1C(C)Nc1nc2nonc2nc1N1CCCCC1 (configuration not stated)	-2	1	101	97	x	x	x
Cc1ccc(C)c(CN2CCC(CNC(=O)Nc3ccc(Cl)cc3)CC2)c1	16	14	105	139	x	x	x
Cc1ccccc1C(=O)OC(C)CN1CCN(C)CC1 (configuration not stated)	-4	18	97	102	x	x	x
Cc1nn(C)c(Nc2ccc(Br)cc2)c1Br	271*	7	101	x	99	-3	98
COc1ccccc1NS(=O)(=O)c1cccc(C(=O)NN=C2CCCC2)c1	-4	10	107	101	x	x	x
COCCN(C(=S)Nc1ccc(OC)cc1)C1CCN(C(C)C)CC1	1	1	134*	109	100	7	105
CCN(CC)C(=O)Cn1cc(S(=O)(=O)CC(=O)N2CCOCC2)c2ccccc21	0	2	98	98	x	x	x
Cc1ccc(NC(=O)CN(C)C(=O)C(Sc2ccccc2)c2ccccc2)cc1 (configuration not stated)	x	13	x	x	x	x	x
COC(=O)CN1C(=O)[C@H]2[C@@H](c3ccc(C)o3)N3C(=O)CN(CC4CC4)C(=O)[C@@]3(C)[C@H]2C1=O	-2	4	103	105	x	x	x
COc1ccc(C(=O)NCC2CCCCC2)cc1S(=O)(=O)N1CCOCC1	x	-8	x	x	x	x	x
N#Cc1ccccc1NC(=O)CSc1n[nH]c(=O)n1C1CC1	x	-3	x	x	x	x	x
O=C(CN1CCCc2ccccc21)NCCc1ccc(F)cc1	-20	18	45*[inhibitor]	52	96	-2	102
CC1CC1C(=O)OCC(=O)Nc1cccc([N+](=O)[O-])c1 (configuration not stated)	-5	1	103	95	x	x	x
O=C(CCC(=O)Nc1ccc(Cl)cc1Cl)NNC(=O)[C@@H]1CCCC[C@@H]1C(=O)O	-21	x	1.0*[inhibitor]	1.0*[inhibitor]	93	-8	95
CCOC(=O)COn1c(=O)c(-c2cccs2)[n+]([O-])c2ccccc21	-8	-4	15*[inhibitor]	26*[inhibitor]	102	4	102
Cn1c(CS/C(N)=N/N=C/c2ccccc2)c(Br)c(=O)n1-c1ccccc1	-4	4	87	87	x	x	x
